# About 79,000 compounds went through this panel and 15% of them were active in at least one assay; those are over-represented in the sample as a whole. Unmarked numbers belong to inactive results. Activity calls are given as the source filed them. Cut-off read from the data, not from the text of the source: active = growth inhibition above about 70%; inactive = the rest.
# Assays:
# [1] = NCI Yeast Anticancer Drug Screen. Data for the rad50 strain (AID 155);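 note: 0% = growth of vehicle-only cultures of the same strain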; conditions: S. cerevisiae rad50 strain growth inhibition; at 50.0 µM; stronger effect = higher value
# In short: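 Relative growth inhibition (compound vs vehicle) was measured in yeast with a defined repair-gene alteration.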
# [2] = NCI Yeast Anticancer Drug Screen. Data for the mec2-1 strain (AID 157); conditions: S. cerevisiae mec2-1 strain, at 50.0 µM, stronger effect = higher value
# In short: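 Cells of the genetically defined mec2-1 yeast strain are incubated with test compound. Inhibition of growth is calculated against vehicle-treated controls.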
# [3] = NCI Yeast Anticancer Drug Screen. Data for the sgs1 mgt1 strain (AID 161);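 note: 0% = growth of cultures given vehicle only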; conditions: S. cerevisiae sgs1 mgt1 strain, at 50.0 µM, stronger effect = higher value
# In short: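 Test agents were incubated with a DNA-repair-mutant yeast strain. Growth was then read and compared against vehicle-treated controls.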
# [4] = NCI Yeast Anticancer Drug Screen. Data for the cln2 rad14 strain (AID 165);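 note: 0% = growth equal to vehicle treated cultures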; conditions: S. cerevisiae cln2 rad14 strain, at 50.0 µM, stronger effect = higher value
# In short: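 The screen exposed genetically defined yeast (cln2 rad14) to test compounds and scored growth inhibition relative to vehicle-treated controls.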
# [5] = NCI Yeast Anticancer Drug Screen. Data for the bub3 strain (AID 167); conditions: S. cerevisiae bub3 mutant strain, at 50.0 µM, stronger effect = higher value
# In short: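 Screening used yeast with an engineered genetic alteration affecting cell cycle control. Compound-exposed cultures were compared with vehicle cultures, and reduced growth was taken as inhibition.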
# [6] = NCI Yeast Anticancer Drug Screen. Data for the mlh1 rad18 strain (AID 175); conditions: S. cerevisiae mlh1 rad18 strain growth inhibition; at 50.0 µM; stronger effect = higher value
# In short: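 Compound-treated yeast growth, normalised to vehicle controls. Strain bears defined DNA repair mutations.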
SMILES,growth inhibition [1],growth inhibition [2],growth inhibition [3],growth inhibition [4],growth inhibition [5],growth inhibition [6]
CC(C(O)c1ccc(Cl)cc1)C(O)(C(F)(F)F)C(F)(F)F (configuration not stated),99.2% (active),99.3% (active),99.2% (active),99% (active),99% (active),99.4% (active)
O=C(O)CCc1ccc(O)c(O)c1,19.6%,2.5%,11.8%,13.3%,2.8%,-21.8%
CC(C)NCC(C)(C)[N+](=O)[O-],5.05%,-8.55%,3.65%,-4.1%,3.3%,-0.95%
CCOC(=O)C(CCN(C)C)(CCN(C)C)c1ccccc1,-6.3%,-2.75%,21.6%,-30.2%,-13%,-2.75%
Nc1ccn(C2CC(F)C(CO)O2)c(=O)n1 (configuration not stated),19.6%,11.2%,17.2%,1.5%,7%,-1.8%
O=c1oc2ccccc2cc1CCBr,16.4%,11.4%,-6.1%,-3.3%,-9.2%,-8.05%
COc1cc2cc3c4cc(OC)c(OC)cc4cc[n+]3cc2cc1OC,-4.5%,-54.5%,-2.8%,-12.3%,-15.8%,-68%
c1ccc(N=C2SC(=NC3CCCCC3)N(C3CCCCC3)C2=Nc2ccccc2)cc1,3.35%,-18.9%,-0.05%,9.1%,-4.9%,-29.3%
O=C1CC2(C(=O)N1CN1CCOCC1)c1ccccc1-c1ccccc12,-7.55%,-4.5%,15.6%,3.7%,4.05%,-11.1%
O=C(NC(c1ccccc1)C(Cl)(Cl)c1ccccc1)c1ccccc1 (configuration not stated),21.8%,-7.5%,6.4%,-0.2%,22.9%,23.3%
CCOC(=O)NC(=O)c1cn(CC(=O)NCC(=O)NCC(=O)NCCCN2CCN(CCCNC(=O)CNC(=O)CNC(=O)Cn3cc(C(=O)NC(=O)OCC)c(=O)[nH]c3=O)CC2)c(=O)[nH]c1=O,-5%,2.4%,-6.85%,-23.2%,-1.05%,-15.8%
O=C(O)c1c(Cl)ccc(F)c1Cl,9.45%,1.2%,4.5%,-11.9%,11.3%,8.35%
O=C(Nc1ccc(Br)cn1)c1sc2ccccc2c1Cl,8.2%,-9.7%,26.6%,19.4%,16.4%,14.2%
N/N=C1/CCCc2nonc21,-19.7%,-17.1%,-29.4%,-22.2%,-25.4%,-48.4%
Nc1nc2c(c(-c3ccc(Cl)cc3)n1)CN(c1ccc(Br)cc1)C2=O,40.5%,0.8%,-4.85%,12.7%,-3.1%,11.9%
CC1(C(=O)O)CCCC1C(CCC(=O)O)C(=O)O (configuration not stated),-13.8%,15.1%,0.55%,-19.6%,-6.9%,-35.1%
CCCCCCCC/C=C\CCCCCCCC(=O)OCCN(CCOC(=O)CCCCCCC/C=C/CCCCCCCC)C(=O)COC(=O)CCCCCCC/C=C\CCCCCCCC,-9.3%,-11.8%,-24.4%,-7.6%,-7.35%,10.7%
CN(N)c1cnn(-c2ccccc2)c(=O)c1Cl,-37.2%,-48%,-22.1%,19.4%,21.4%,-36.6%
OC1CCCCC1C1CCCCC1 (configuration not stated),28.9%,4.45%,15.2%,22.3%,-4.4%,26.7%

SMILES,growth inhibition [1],growth inhibition [2],growth inhibition [3],growth inhibition [4],growth inhibition [5],growth inhibition [6]
CC/C(=N\NS(=O)(=O)c1ccc(C)cc1)c1ccc(Br)cc1,27.4%,-7.2%,-1.6%,-7.3%,-3.6%,3.4%
CCOC(=O)C1C(c2cc(OC)c(OC)c(OC)c2)c2cc3c(cc2OC1(C)OC)OCO3 (configuration not stated),5.55%,5.4%,-0.15%,-1.3%,-5.25%,19.1%
O=C(COc1ccccc1[N+](=O)[O-])Nc1cccnc1,-18.9%,-10.8%,-12.3%,-9.25%,-3.25%,8.25%
Fc1ccc(C=C2c3ccccc3-c3ccccc32)cc1,11.7%,4.5%,18.4%,39.2%,11.7%,-3.6%
COc1cc2c(c(Cl)c1OC)CCN(C)CC2c1ccccc1 (configuration not stated),-5.25%,-15.3%,-13.9%,-9.5%,-1.45%,1.85%
Cc1ccc(-c2cc(=O)c3cccc(CC(=O)O)c3o2)cc1,47.4%,-38.9%,-20.5%,-3.45%,-25.8%,-1.2%
O=C(c1ccccc1)C(c1ccccc1)S(=O)(=O)N1CCOCC1 (configuration not stated),1.3%,13.3%,2.85%,-13.1%,-11.6%,-7.65%
OC(CCN1CC2CCC(CC2)C1)(Cc1ccccc1)c1ccc(F)cc1 (configuration not stated),-3.8%,-7.9%,23.1%,-5.15%,22.6%,-7.25%
Nc1ccc(N=Nc2ccc(C(=O)O)cc2)cc1,-32.9%,-48%,18.1%,3%,-26.4%,-7.6%
O=C(O)c1cnc2c(ccc3[nH]cccc32)c1=O,-7.3%,-33.8%,-9%,15.6%,19.6%,-2.8%
CC(=O)OCCSc1ccc(Cl)cc1,-2.4%,9.8%,6.6%,-33.2%,-23.3%,-7.65%
COc1ccc(NC(=O)Nc2cc(C(F)(F)F)ccc2Cl)cc1,14.6%,16.6%,5.9%,-26.1%,2.5%,-9.65%
CC12CC(=O)OC(Cc3ccccc31)O2 (configuration not stated),-50.4%,-27.1%,-51.7%,-1.25%,-63.6%,-40.5%
O=C(Nc1ccc(Cl)c(Cl)c1)Nc1cccc2nsnc12,4.45%,7.35%,-2.7%,13.2%,-1.5%,26.2%
NC1C=NNC1=O (configuration not stated),-11.1%,-7.95%,-9.5%,-13.2%,-10.1%,-23.9%
CCC1(O)CC2CN(CCc3c([nH]c4ccccc34)C(C(=O)OC)(c3cc4c(cc3OC)N(C)C3C(O)(C(=O)NCCSSCCNC(=O)C5(O)C(O)C6(CC)C=CCN7CCC8(c9cc(C%10(C(=O)OC)CC%11CN(CCc%12c%10[nH]c%10ccccc%12%10)CC(O)(CC)C%11)c(OC)cc9N(C)C58)C76)C(O)C5(CC)C=CCN6CCC43C65)C2)C1 (configuration not stated),23.4%,11.4%,24.9%,42.8%,40.1%,37.6%
CCOCCOC(=O)CCC1CCCCC1,29.8%,16.5%,9.1%,11.2%,19%,29.6%
CCCOC(=O)C(CC)CC(C)C (configuration not stated),-4.95%,2.85%,-4%,-22.7%,9.35%,14.8%

# — PubChem BioAssay (NCI)
